This note sets out measurements from PubChem BioAssay (NCATS).

Inconclusive results are not listed. Active and inactive are the calls of the source. Unless noted, calls come from the whole dose curve; as a rule, active = well fitted curve in the direction sought with a large enough effect; inconclusive = small, poorly fitted or top-dose-only effect, or another doubt; inactive = no such curve, though single readings can be large; an effect the other way counts as inactive or inconclusive.

Experiment [1] deals with Zika virus NS2B-NS3 protease (linked construct). Put plainly: Primary screen NINDS Rhodamine qHTS for Zika virus inhibitors (AID 1347160). For activity change, negative = inhibition: % is set by controls: 0 for no effect and ±100 for the full control effect. Note: nearly all actives have a fitted effect of over 55% in size. Note: potency is the fitted concentration of half-maximal effect. The procedure, abridged:
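Purified NS2B-NS3 protease with the NS2B hydrophilic domain joined by a flexible linker (25 nM) in 10 mM Tris-HCl pH 8.0, 0.01% Tween 20, preincubated 15 min at RT with compound; Rhodamine110 peptide substrate 1.5 µM; fluorescence change over 15 min; 4-parameter Hill fit.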
On the technique in general: qHTS replaces the single test concentration by a dilution series.

The nature of experiment [2]: HPAF-II Cancer Cell Toxicity qHTS against the NCATS CANVASS Library (AID 1347346). Note: nearly all actives have a fitted effect of over 55% in size. Note: potency is the fitted concentration of half-maximal effect. The procedure, abridged: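 Cytotoxicity in HPAF-II pancreatic cancer cells: 72 h treatment across 11 concentrations, ATP-based CellTiter-Glo luminescence endpoint.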
Experiment [3] in a line: Panc-1005 Cancer Cell Toxicity qHTS against the NCATS CANVASS Library (AID 1347349). Note: potency is the fitted concentration of half-maximal effect; nearly all actives have a fitted effect of over 60% in size. The gist of the method:
(§1)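 1000 cells/well; 4 h settle; 11-pnt titration; 72 h, 37 degrees C, 5% CO2; CellTiter-Glo, 15min RT; luminescence read.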

Experiment [4] in a line: UWB1.289-WTBRCA1 Cancer Cell Toxicity qHTS against the NCATS CANVASS Library (AID 1347354). Note: % is set by controls: 0 for no effect and ±100 for the full control effect. The procedure, abridged: (§2)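 qHTS cytotoxicity: compounds tested in 11 concentrations on 1000 seeded cells per well over 72 h; bortezomib served as control; signal from CellTiter-Glo luminescence.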
Experiment [5] in a line: qHTS for Hypoxia signaling pathway (HIF-1) agonists against the NCATS CANVASS Library (AID 1347375). Note: 0% is about no effect. The procedure, abridged:
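Inducers of HIF-1 signaling were detected in ME-180 cells bearing an HRE-driven beta-lactamase reporter after 17 h compound exposure. Activity came from CCF4-AM FRET emission ratio (460/530 nm) in qHTS format.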

Experiment [6] is described as follows: qHTS for Antimalaria activity screened against the NCATS CANVASS Library (AID 1347380).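 For activity change, negative = inhibition: Plasmodium falciparum strain Dd2 asexual parasites grown in red blood cells.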 Note: nearly all actives have a fitted effect of over 40% in size. Note: potency is the fitted concentration of half-maximal effect. The procedure, abridged:
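Growth inhibition of asexual erythrocytic P. falciparum Dd2 was quantified by SYBR Green DNA staining. Cultures grew 72 h with compound (11-point series) in hypoxic gas at 37C; lysis and staining lasted 18 h.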

Experiment [7] in a line: UWB1.289 Cancer Cell Toxicity qHTS against the NCATS CANVASS Library (AID 1347347). Note: potency is the fitted concentration of half-maximal effect; nearly all actives have a fitted effect of over 60% in size. The procedure, abridged:
as §1

A short description of experiment [8]: COV-362 Cancer Cell Toxicity qHTS against the NCATS CANVASS Library (AID 1347352). Note: potency is the fitted concentration of half-maximal effect. The gist of the method: as §2
A short description of experiment [9]: qHTS assay for small molecule disruptors of mitochondrial membrane potential screened against the NCATS CANVASS Library (AID 1347389). Note: nearly all actives have a fitted effect of over 60% in size. Note: potency is the fitted concentration of half-maximal effect. The gist of the method:
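Compounds tested in 11-point qHTS series on HepG2 cells for 1 hr; membrane-potential dye added for 30 min at 37C. Lower red-to-green ratio indicates loss of potential.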

Experiment [10] can be described thus: Confirmation and Secondary Assay for Modulators of Hemoglobin Beta Chain Splicing at IVS2 654 locus (AID 910).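 Note: HeLa cells stably carrying EGFP split by mutant beta-globin IVS2-654 intron; % of control where 0% means no effect.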 The gist of the method:
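HeLa cells stably expressing EGFP interrupted by β-globin IVS2-654 intron, seeded overnight in Opti-MEM/2% FCS, then treated 2 days at 37 °C. Restored splicing read as total peak GFP intensity per well by laser scanning cytometry (488 nm excitation, 500–520 nm emission); 500 nM antisense PNA as control.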

Experiment [11] is described as follows: Confirmation and Secondary Assay for Modulators of Hemoglobin Beta Chain Splicing at IVS2 705 locus (AID 930).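 Note: HeLa cells stably expressing the EGFP-705 splicing reporter; GFP fluorescence per well restored by corrected splicing of the IVS2-705 intron in EGFP; % of control where 0% means no effect.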 The gist of the method:
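Read-out: total peak GFP fluorescence per well (488 nm excitation, 500-520 nm emission) by laser-scanning cytometry. Cells: HeLa EGFP-705 splicing reporter, 2 days compound exposure in Optimem/2% FCS.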

A short description of experiment [12]: qHTS Assay for Lipid Storage Modulators (AID 1519; calls by dose curve; for activity change, negative = inhibition: % is set by controls: 0 for no effect and ±100 for the full control effect). The conditions noted are these: Drosophila S3 cells, BODIPY lipid droplet/cell ratio, laser cytometry, cells loaded with oleic acid. The gist of the method:
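Cells seeded at 5,000 per well were treated with compounds over a concentration series and loaded with oleic acid (400 uM, as added). Lipid droplet fluorescence (488 nm excitation, 500-530 nm channel) was read by laser-scanning cytometry and normalized to 20 uM Triacsin C.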

In experiment [13] the test system is Zika virus NS2B-NS3 protease (linked construct). In words: 384 well plate NINDS Rhodamine confirmatory qHTS for Zika virus inhibitors (AID 1347164).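 For activity change, negative = inhibition: top concentration of the series differs between compounds; plate controls were no-inhibitor control for no effect and no-enzyme control for full effect.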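 Note: fluorescence from protease cleavage of Ac-LKRR-rhodamine 110 substrate; nearly all actives have a fitted effect of over 65% in size.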 Note: potency is the fitted concentration of half-maximal effect. The procedure, abridged: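 Fluorescence at 485/538 nm was measured 25 minutes after adding 10 microM Ac-LKRR-Rd substrate, in the dark at room temperature. The protease (5, 30 or 60 nM final) had been preincubated ~15 minutes with compound; aprotinin as control.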

Experiment [14] can be described thus: Confirmatory screen NINDS Rhodamine qHTS for Zika virus inhibitors (AID 1347161).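 Note: purified Zika NS2B-NS3 protease with linked NS2B cofactor domain and Rhodamine110 peptide substrate; plate controls were no-inhibitor control for no effect and no-enzyme control for full effect; nearly all actives have a fitted effect of over 60% in size.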 The procedure, abridged:
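Each compound, titrated, sat 15 min with 25 nM linked protease before 1.5 microM Rhodamine110 substrate went in. Fluorescence gain over the next 15 min, in pH 8.0 Tris with Tween 20, gave Hill-fitted curves.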

Experiment [15] deals with Zika virus NS2B-NS3 protease (linked). In words: 384 well plate NINDS AMC confirmatory qHTS for Zika virus inhibitors (AID 1347163). Note: potency is the fitted concentration of half-maximal effect; nearly all actives have a fitted effect of over 50% in size. The gist of the method: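 Linked protease 5/30/60 nM final; cpds up to 1 mM final, ~15 min preinc. Substrate Ac-VKTGKR-AMC 30 microM final. RT, dark, 25 min; FI ex 355/em 460; normalized to no-enzyme/no-inhibitor ctrls.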
Experiment [16] in a line: qHTS drug screen for cell cycle checkpoint inhibitors in PARPi-resistant BRCA-mutant ovarian cancer cell lines. (AID 1963452; calls by dose curve). The following applies: PEO1/OlaR viability, CellTiter-Glo luminescence, 96 h, stronger effect = lower value. The procedure, abridged:
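PEO1, PEO4 and PEO1/OlaR ovarian cancer cells, 600 per well, exposed 96 h at 37C to a dilution series. Viability read by CellTiter-Glo luminescence, normalized to DMSO and empty wells; activity summarized as Z-AUC.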

Experiment [17] can be described thus: qHTS to identify inhibitors of the type 1 interferon - major histocompatibility complex class I in skeletal muscle: primary screen against the NCATS Mechanism Interrogation Plate v5.0 (MIPE) Libary (AID 1347411).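 Note: plate controls were vehicle for no effect and reference inhibitor for full effect; nearly all actives have a fitted effect of over 65% in size.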 The gist of the method:
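Cells were genome-edited human myoblasts carrying a HiBit tag on endogenous HLA-B. They were treated with IFN-beta (4.0 ng/ml) and titrated compounds (top 46 uM) for 24 hrs before lytic HiBiT detection.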

`CC[C@H](O)CCCCC[C@@H]1NC(=O)[C@H]2CCCCN2C(=O)[C@H]([C@H](C)CC)NC(=O)[C@H](Cc2cn(OC)c3ccccc23)NC1=O`: the Potency is 15.6 µM (active) in [1], 3.75 µM (active) in [2], 18.8 µM (active) in [3] and 1.49 µM (active) in experiment [6]. The Potency entry in [4] was “inactive”. Further, the outcome in [5] was inactive.

Turning to `CC(=O)Oc1cc2c(c(OC(C)=O)c1C1CCc3cc(Cl)c(Cl)n31)C(=O)n1c-2cc(Cl)c1Cl` (configuration not stated), the Potency in experiment [1] was 3.92 µM (active); in experiment [7] it was 3.34 µM (active); in experiment [8], 9.41 µM (active); in experiment [9] it was 2.09 µM (active). For the same molecule, in experiment [5], the molecule was classed as inactive.

Take `CC1COC2=C1C(=O)C(=O)c1c2ccc2c1CCCC2(C)C` (configuration not stated): the outcome in experiment [10] and in [11] was inactive. Also, in [12] (at 57.5 µM (top of the series)), the activity change, negative = inhibition was 2.92% (inactive). The max response in experiment [12] (measured here: cell count channel max response) was -7.49%; in experiment [12] (measured here: lipid channel max response) it was -5.49%. The Potency in [13] is 79.4 µM (active).

For the molecule `CCOC(=O)c1ccc(CN(Cc2ccc(Br)cc2)S(=O)(=O)c2cccc(C(F)(F)F)c2)cc1`, the Potency entry in experiment [14] is “inactive”.

For `Cc1cc(C)c(O)c(C(=O)CC2CC(=O)NC(=O)C2)c1`, the Potency entry in experiment [1] and in experiment [9] was “inactive” each time. For the same molecule, the call in [5] was inactive. Besides, the Potency in [6] was 2.98 µM (active).

On to `C/C(=C\[C@H](C)C(=O)C[C@H](O)CC1CC(=O)NC(=O)C1)[C@@H]1OC(=O)CCCC/C=C/C[C@@H](O)[C@@H]1C`, for which the Potency entry in [1] and in [9] was “inactive” in each case. Besides, the molecule was called inactive in experiment [5]. Also, in experiment [6], the Potency was 4.72 µM (active).

In the case of `COc1cc(C(=O)O)ccc1NC(=O)[C@@H]1N[C@@H](CC(C)(C)C)[C@](C#N)(c2ccc(Cl)cc2F)[C@H]1c1cccc(Cl)c1F`, the figures for the Potency in experiment [15] and in experiment [13] were 31.6 µM (active) and 5.62 µM (active), respectively. The values for the Z-AUC in experiment [16], in experiment [16] (measured here: PEO1 parental Z-AUC) and in experiment [16] (measured here: PEO4 Z-AUC) were 2.81 (inactive), 1.51 and 1.24, respectively.

Consider `CC1c2cccc(O)c2C(O)=C2C(=O)C3(O)C(O)=C(C(N)=O)C(=O)C(N(C)C)C3C(O)C21` (configuration not stated), for which the Potency in [15] was 282 µM (active). The Potency entry in [13] and in experiment [17] was “inactive” throughout.

In the case of `Oc1ccc(C2Oc3cc(O)c4c(c3[C@@H]2c2cc(O)cc(O)c2)[C@H]2C(c3ccc(O)cc3)c3c(O)cc5c(c3[C@H]2C4c2ccc(O)cc2)[C@H](c2cc(O)cc(O)c2)C(c2ccc(O)cc2)O5)cc1` (some centres not stated), the Potency in experiment [1] was 15.6 µM (active). In addition, the Potency entry in experiment [2] was “inactive”. For the same molecule, in experiment [5], the outcome was inactive.

On to `CO/C=C/C(=O)c1cc2cnc3c(N)cc(=NC(=O)C(C)C)c([nH]1)c23`, for which the Potency in [1] is 17.5 µM (active); in [9] it was 3.31 µM (active). Moreover, in [6], the Potency entry was “inactive”.

With `C/C=C/C(=O)C1(O)CC2CC(C(=O)O)CC(C)C2C1C1=C2C(=O)NC(=O)C2=C(CCCCC)C(C)O1` (configuration not stated), in experiment [1], the Potency is 49.3 µM (active). Further, in experiment [5], the result was inactive. Besides, the Potency entry in [6] was “inactive”.

Consider `COC(=O)c1cc2cc3c(c(O)c2c(=O)o1)OC1(CC3)CC2=C(O1)C(=O)c1c(O)c(OC)cc(OC)c1C2=O` (configuration not stated), for which, in experiment [1], the Potency is 2.47 µM (active). In [6], the Potency result is “inactive”.

For `CO[C@H]1/C=C/CCCCC(=O)O[C@@H](/C(C)=C/[C@H](C)C(=O)C[C@H](O)CC2CC(=O)NC(=O)C2)[C@@H](C)C1`, the values for the Potency in experiment [1] and in experiment [6] were 49.3 µM (active) and 9.41 µM (active), respectively. In addition, the molecule was classed as inactive in [5]. Besides, the Potency result in experiment [9] is “inactive”.

Consider `CC(C)=CC[C@H]1C[C@@]2(CC=C(C)C)C(=O)[C@](CC=C(C)C)(C(=O)C(C(=O)c3ccccc3)=C2O)C1(C)C`, for which the Potency in experiment [1] was 4.4 µM (active); in experiment [7], 8.38 µM (active). Also, in [5], the molecule was called inactive.
